PGK inhibitor = blocks T. brucei phosphoglycerate kinase; P07378; PGK/GAPDH coupled, Kinase-Glo luminescence, 60 min; Potency, µM (titrated, usually from 57.5 µM), inactives show at the top dose activity change, negative = inhibition, most hits filed as inhibitors; 0.043% of 380,000 active; AID 602233; further: on the % scale 0 is the no-effect control and ±100 the full control effect; nearly all actives have a fitted effect of over 60% in size
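Luminescent ATP detection (Kinase-Glo Plus) follows a 60-minute room-temperature incubation, with wells lacking PGK as controls. Buffer: 100 mM TEA (pH 7.6), 5 mM MgCl2, 0.01% Tween-20. Coupling enzyme GAPDH (100 nM final) supplies unstable 1,3-BPG in-well.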
Tb PFK inh-1 = T. brucei PFK enzyme inhibition. O15648. AID 485367. Potency, µM (titrated, usually from 57.5 µM), for the others: at the highest dose activity, negative = inhibition, usual class: inhibitors. T. brucei PFK, ADP-Glo luminescence. 0.17% of 330,000 active;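 further: 0% = uninhibited 1x PFK enzyme wells and -100% = no-enzyme wells; nearly all actives have a fitted effect of over 60% in size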
Target sequence (O15648 whole entry, looked up): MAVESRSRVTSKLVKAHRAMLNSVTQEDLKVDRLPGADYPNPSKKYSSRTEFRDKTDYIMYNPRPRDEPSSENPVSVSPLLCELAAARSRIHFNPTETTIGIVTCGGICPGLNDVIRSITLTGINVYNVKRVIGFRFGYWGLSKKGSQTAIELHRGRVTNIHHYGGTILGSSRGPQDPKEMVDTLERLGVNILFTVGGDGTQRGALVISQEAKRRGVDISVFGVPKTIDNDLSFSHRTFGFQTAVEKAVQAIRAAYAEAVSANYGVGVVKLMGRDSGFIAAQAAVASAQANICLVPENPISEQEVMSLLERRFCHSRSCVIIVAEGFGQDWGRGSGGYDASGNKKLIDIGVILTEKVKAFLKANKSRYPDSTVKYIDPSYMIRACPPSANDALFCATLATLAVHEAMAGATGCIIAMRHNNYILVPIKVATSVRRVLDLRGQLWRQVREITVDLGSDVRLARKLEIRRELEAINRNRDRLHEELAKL
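1.25 nM PFK with 0.5 mM F6P and 0.1 mM ATP in 0.1 M TEA pH 8.0, 5 mM MgCl2, incubated 45 min at room temperature; ADP measured by ADP-Glo luminescence; compounds titrated up to 57 uM.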
Chronic BCR inh = chronic active BCR signaling inhibition; ABC-DLBCL IkBa-CBG/CBR reporter, luminescence ratio, 4 h; Potency, µM (doses to about 46.1 µM), inactives show at the highest dose activity change, negative = inhibition, most hits filed as inhibitors; 0.05% of 340,000 active; AID 493014; active means well fitted inhibition curve with a large enough effect in the signal ratio, with a control signal flat, not every such curve was filed as active; inconclusive means small, poorly fitted or top-dose-only effect, or effect the other way, or a change in a side signal; the % refers to the signal ratio;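 further: plate controls were basal doxycycline-induced cells for no effect and cells given 10 µM MG132 for full effect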
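Doxycycline induced both beetle luciferases in TMD8 lymphoma cells; IKK-driven degradation limits the IkappaBalpha-fused green signal, while red luminescence normalises for cell number and nonspecific effects. Compounds tested up to 46 uM, 4 hrs.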
Pin1 inhibitor = inhibitors of human Pin1; Pin1 FP peptide displacement, HiFluor488, 10 min; Potency, µM (doses to about 115 µM), inactives show at the highest dose activity, negative = inhibition, hits mostly inhibitors; 0.009% of 390,000 active; AID 504891; active means well fitted inhibition curve with a large enough effect in the polarisation, with a control signal flat, not every such curve was filed as active; inconclusive means small, poorly fitted or top-dose-only effect, or effect the other way, or a change in a side signal; inactive means no such curve, though single readings can be large or run the other way; the % refers to the polarisation; further: on the % scale 0 is the no-effect control and ±100 the full control effect
Target sequence (Q13526 whole entry, looked up): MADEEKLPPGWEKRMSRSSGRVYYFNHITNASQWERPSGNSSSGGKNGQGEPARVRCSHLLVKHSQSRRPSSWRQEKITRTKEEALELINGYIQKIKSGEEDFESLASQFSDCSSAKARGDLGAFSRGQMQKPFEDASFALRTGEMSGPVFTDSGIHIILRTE
ERG Ets-DNA blk = ERG Ets/DNA interaction inhibition. fluorescence polarization, His-ERG Ets domain / labelled DNA. AID 624246. 0.028% of 370,000 active. Potency, µM (titrated, usually from 76.9 µM), for the others: at the top dose FP activity, negative = inhibition, hits mostly inhibitors. P11308; active means well fitted inhibition curve with a large enough effect in the polarisation, with a control signal flat; inconclusive means small, poorly fitted or top-dose-only effect, or effect the other way, or a change in a side signal; inactive means no such curve, though single readings can be large or run the other way; the % refers to the polarisation;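 further: polarization taken with two DNA probes labelled with fluorescein and Texas red; % of control where 0% means no effect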
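His-tagged ERG Ets domain (1 uM in the protein solution; 300mM KCl, 50mM Tris-HCl, 1mM EDTA, 1mM DTT, pH 7.5) received compound, then a probe mix of 5 nM fluorescein-DNA and 100nM Texas-615-DNA. Fluorescence polarization was read for both dyes.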
TbPFK ATP = Tb phosphofructokinase inhibition, orthogonal luminescence | Tb PFK enzyme, ATP depletion, Kinase-Glo Plus luminescence | 47% of 1,100 active | AID 504636 | Potency, µM (highest dose often 57.5 µM), without a hit: at the top dose inhibition | shares compounds with Tb PFK inh-1; calls by dose curve; further: nearly all actives have a fitted effect of over 60% in size
Tb PFK inh-2 = validation of T. brucei phosphofructokinase inhibitors; 41% of 1,100 active; purified T. brucei PFK, ADP-Glo luminescence, 45 min; Potency, µM (highest dose often 57.5 µM), for inactives: at the top dose activity change, negative = inhibition, actives largely listed as inhibitors; shares compounds with Tb PFK inh-1; AID 504637;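 further: plate controls were full PFK enzyme control for no effect and no enzyme control for full effect; nearly all actives have a fitted effect of over 60% in size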
* = called active by the depositor; i = inactive; ? = inconclusive; . = not tested or not shown. A selection: hits, their analogues and other compounds. The true share with any hit is near 0.25%. Unless noted, the call rests on the fitted dose curve; in most records, active means well fitted curve in the direction sought with a large enough effect; inconclusive means small, poorly fitted or top-dose-only effect, or another doubt; inactive means no such curve, though single readings can be large; an effect the other way counts as inactive or inconclusive. Potency means the concentration at half of the fitted maximal effect.

SMILES	PGK inhibitor	Tb PFK inh-1	Chronic BCR inh	Pin1 inhibitor	ERG Ets-DNA blk	TbPFK ATP	Tb PFK inh-2
O=C(CNC(=O)C1CCCC1)OC(C(=O)Nc1cc(C(F)(F)F)ccc1Cl)c1ccccc1 (stereo unspecified)	.	.	.	0.1%	.	.	.
NC(N)=NS(=O)(=O)c1ccc(NC(=S)NC(=O)Cc2ccc(Cl)cc2)cc1	-2.8%	?	-3.0%	-0.3%	-7.8%	26.9µM*	30.1µM*
O=C(O)CC1S/C(=N/N=C/c2ccc(-c3ccc(Cl)cc3[N+](=O)[O-])o2)NC1=O (stereo unspecified)	-16.3%	?	10.5%	?	-3.1%	-32.7%	?
NC(=O)C1CCN(c2nnc(-c3ccc4c(c3)OCCCO4)s2)CC1	.	.	.	3.4%	.	.	.
COc1ccc(Cn2c(O)c(C=Nc3ccccc3C(=O)O)c3ccccc3c2=O)cc1	-12.2%	-5.3%	?	-20.1%	3.5%	.	.
COCCN(C(=O)COC(=O)c1cc2c(s1)CCC2)c1c(N)n(Cc2ccccc2)c(=O)[nH]c1=O	?	3.79µM*	10.6%	.	.	1.07µM*	1.69µM*
Cc1nnc(NC(=O)c2cc(-c3ccco3)nc3ccccc23)s1	.	?	?	.	.	9.53µM*	?
O=C1CCCC2=C1C1(CCCC1)N=C(Nc1nc3cc(Cl)ccc3o1)N2	.	.	.	4.6%	.	.	.
CCCCCCc1ccc(C(=O)CCN(C)C)cc1	.	.	.	3.3%	.	.	.
O=C(COc1ccc(S(=O)(=O)N2CCOCC2)cc1)N1CCOCC1	-3.3%	-9.0%	1.2%	0.0%	-3.9%	.	.
Cc1ccc(S(=O)(=O)NC(N)=NCCC[C@@H](N)C(=O)Nc2cc(C(F)(F)F)ccc2Cl)cc1	.	.	.	-0.2%	.	.	.
O=C(Nc1ccc(F)cc1)Nn1cnnc1	i	-26.3%	0.2%	-6.1%	-2.9%	.	.
Cc1ccc(-c2cn3c(=S)[nH]nc3s2)cc1	i	?	-1.4%	0.0%	5.4%	0.675µM*	?
COc1ccc2ncnc(NCc3cccs3)c2c1-c1ccc2c(c1)OCO2	.	.	.	-5.8%	.	.	.
O=C(O)CCCN1C(=O)/C(=C/C=C/c2ccco2)SC1=S	?	?	?	?	56.9%	.	.
CC(C)(C)NC(=O)Nc1ccc(F)c(Cl)c1	-4.4%	-9.7%	1.1%	2.2%	-1.6%	.	.
COc1ccc(NC(=O)Cc2ccc(Cl)c(Cl)c2)cn1	-0.6%	12µM*	?	4.5%	-13.4%	6.01µM*	13.5µM*
COc1cccc(C2c3c(ncn(-c4cccc(C)c4)c3=N)Oc3ccc4ccccc4c32)c1 (stereo unspecified)	.	.	.	3.0%	.	.	.
O=c1cc(-c2ccccc2)oc2cc(O)c(O)c(O)c12	-14.0%	7.57µM*	12.4%	?	16.4%	2.69µM*	5.36µM*
O=C(Nc1cccc(C(=O)N2CCN(c3cccc(Cl)c3)CC2)c1)c1ccccc1	.	?	?	3.8%	-9.3%	?	?
COc1ccc(C2N=C(Nc3nc4ccccc4o3)NC3=C2C(=O)CC(C)(C)C3)cc1 (stereo unspecified)	.	.	.	2.1%	.	.	.
Cc1cccc(C(=O)Nc2ccc3c(c2)C(=O)NC3=O)c1	-2.5%	?	?	22.8%	18.6%	?	30.1µM*
O=C(Cc1ccccc1)Nc1ccc(C(=O)NCc2ccccc2)cc1	i	-1.0%	-0.7%	9.4%	9.0%	.	.
CCCN1CCN(c2cccc(Nc3nn4c(=O)c5ccccc5nc4s3)c2)CC1	.	.	.	5.9%	.	.	.
Fc1cccc(CNc2ncnc3ccc(-c4cccnc4)cc23)c1	.	-2.3%	?	.	.	.	.
SMILES	PGK inhibitor	Tb PFK inh-1	Chronic BCR inh	Pin1 inhibitor	ERG Ets-DNA blk	TbPFK ATP	Tb PFK inh-2
Cc1ccc(C)c(NCc2n[nH]c(=S)n2-c2ccccc2)c1	-7.4%	0.1%	-27.3%	-5.4%	-16.1%	.	.
Clc1ccc(CNc2cnccn2)cc1Cl	0.0%	6.75µM*	?	-0.9%	-2.3%	5.36µM*	9.53µM*
O=C(OCc1cccc(C(F)(F)F)c1)c1ccc[nH]c1=O	-8.2%	6.01µM*	1.0%	-5.6%	-3.4%	3.01µM*	5.36µM*
CCN1CCN(C(=S)c2ccc(OC)cc2)CC1	-9.9%	?	-12.4%	1.7%	0.6%	26.9µM*	33.8µM*
O=C(CSc1ccccc1)Nc1ccc(S(=O)(=O)Nc2ncccn2)cc1	-1.3%	?	-10.1%	-4.2%	10.0%	?	-12.7%
Cc1cccc(OCCCCc2c(C)n[nH]c2C)c1	5.7%	-2.4%	-8.7%	0.7%	2.6%	.	.
COc1ccc(CN2C(=O)c3cccnc3C2O)cc1 (stereo unspecified)	?	26.9µM*	-12.0%	5.7%	2.2%	?	?
O=C(O)CC1S/C(=N/N=C/C=C/c2ccccc2)NC1=O (stereo unspecified)	-7.8%	8.5%	?	-11.9%	4.5%	.	.
O=C(CSc1n[nH]c(=O)n1C1CC1)Nc1ccc(F)c(Cl)c1	4.9%	?	?	-0.3%	-0.4%	?	?
Cc1c(Br)c([N+](=O)[O-])nn1CC(=O)Nc1ccccn1	5.5%	19µM*	-7.5%	1.4%	6.1%	19µM*	?
Cn1c(N)c(C(=O)COC(=O)Cc2ccc(Cl)c(Cl)c2)c(=O)n(C)c1=O	1.5%	9.53µM*	4.5%	2.4%	8.3%	6.75µM*	12µM*
O=C(O)c1cc(-c2ccco2)nn1-c1ccc(Cl)cc1	?	?	-0.5%	.	12.0%	?	?
COc1ccc(C(=O)NCc2cccnc2)cc1OC	-6.0%	0.2%	0.4%	7.8%	-1.6%	.	.
O=C(Nc1ccc(Cl)c([N+](=O)[O-])c1)ONC1=NCCCCC1	-0.9%	?	?	-2.0%	4.9%	?	?
Cc1cccc(NC(=O)COc2ccc(/C=N\n3cnnc3)cc2)c1	-9.6%	?	5.3%	-1.4%	-12.1%	?	-18.4%
Nc1nc2c(ncn2C2CCCC2)c(=O)[nH]1	-3.1%	.	.	4.7%	-7.2%	.	.
O=C(CCS(=O)(=O)c1ccc(Br)cc1)Nc1ccc(Br)cc1F	-11.7%	?	0.3%	-3.2%	-10.5%	?	?
Cc1ccc(NC2=NCCC2)cc1Cl	3.7%	-5.4%	10.8%	-10.6%	-3.4%	.	.
CC12CCC=CC1C(c1ccoc1)N(Cc1ccccc1)C2=O (stereo unspecified)	.	.	.	0.5%	.	.	.

Screens as filed in PubChem BioAssay.
